D3 ag: qHTS of D3 Dopamine Receptor Agonist: qHTS. D(3) dopamine receptor (Homo sapiens), P35462. D3R DiscoveRx beta-arrestin cells, luminescence, 90 min. max activation, %. 410,000 tested, 0.58% active. AID 652048, 2013; in the data active = max activation above about 30%
Target sequence (P35462 whole entry, looked up): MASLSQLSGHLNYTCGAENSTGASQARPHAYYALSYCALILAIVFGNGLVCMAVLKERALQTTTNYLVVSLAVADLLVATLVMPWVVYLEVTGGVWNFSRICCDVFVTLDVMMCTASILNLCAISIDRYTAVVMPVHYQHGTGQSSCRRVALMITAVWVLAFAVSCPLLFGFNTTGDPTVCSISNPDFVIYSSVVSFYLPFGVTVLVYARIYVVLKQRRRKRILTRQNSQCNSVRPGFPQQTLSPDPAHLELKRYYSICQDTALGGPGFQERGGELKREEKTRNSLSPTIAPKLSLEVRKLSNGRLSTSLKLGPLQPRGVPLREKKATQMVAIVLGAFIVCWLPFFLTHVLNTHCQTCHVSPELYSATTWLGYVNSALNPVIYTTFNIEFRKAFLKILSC
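Cells at 1500/well, incubated overnight, then treated with pinned compounds (dopamine as control) for 90 min at 37 degrees C. DiscoveRx reagent added for 30 - 60 minutes at room temperature; luminescence read.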
D1 agonist: Allosteric Agonists of the Human D1 Dopamine Receptor: qHTS. 360,000 tested, 1% active. activation, % at 2 µM. D(1A) dopamine receptor (Homo sapiens), P21728. HEK293 T-REx D1 cells, calcium flux, agonist mode; in the data active = activation above about 30%
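Inducible HEK293 T-REx D1 cells, force-coupled to calcium signalling, were plated at 4000 cells/well with tetracycline and held overnight at 30 C. After no-wash calcium dye loading, compound-evoked calcium rise over 180 s flagged agonists.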
DRD3 antagonist: qHTS of D3 Dopamine Receptor Antagonist: qHTS. AID 652054, 2013. max response, negative = inhibition, %. D3R cells, DiscoveRx beta-arrestin luminescence, antagonist mode; active compounds read low. 360,000 tested, 2.5% active; in the data active = max response below about -50%; inconclusive = no clear call, values can overlap the other calls
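Cells expressing the human receptor were seeded at 1500 cells/well, incubated overnight at 37 degrees C in 5% CO2, then exposed to library compounds with dopamine controls for 90 minutes at 37 degrees C before luminescent detection.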
D1 PAM: Potentiators of Human D1 Dopamine Receptor: qHTS; D(1A) dopamine receptor (Homo sapiens), P21728; HEK293 TREx D1 cells, calcium flux, dopamine EC20 potentiation; potentiation, % at 10 µM; 360,000 tested, 0.036% active; in the data active = potentiation above about 30%
D1 antagonist: Antagonist of Human D 1 Dopamine Receptor: qHTS; D(1A) dopamine receptor (Homo sapiens), P21728; HEK293 TREx D1 cells, calcium flux, dopamine EC80; active compounds read low; activity change, negative = inhibition, % at 10 µM; 360,000 tested, 3.2% active; in the data active = activity change below about -30%
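Using tetracycline-induced force-coupled D1 Hek293 cells and a calcium dye, signals were followed for 180 s after compound, then for 180 s after EC80 dopamine, to detect inhibitors.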
Of the large screens only hits and unclear results are named; the others gave an inactive call. Only some compounds are listed: those with a hit (about 6% of all), similar ones and a draw of the others.

CC(=O)OCC(=O)Nc1cc(C#N)cc(NC(=O)COC(C)=O)c1Cl	none (no result: D1 agonist, DRD3 antagonist, D1 PAM, D1 antagonist)
CCOC(=O)c1nnn(-c2nonc2N)c1-c1ccc(OC)cc1	DRD3 antagonist -54.5
CCCC1=NN2C(=N)/C(=C\c3cc(C)n(Cc4ccccc4)c3C)C(=O)N=C2S1	D1 agonist 150, D1 antagonist -37
C[C@H](NC(=O)c1nc[nH]c1C(=O)N[C@@H](Cc1ccccc1)C(=O)OC(C)(C)C)C(=O)OCc1ccccc1	DRD3 antagonist inconclusive
CCCCN(C)CCCNC(=O)c1ccc2nc(N3CCCCC3)sc2c1	none (no result: DRD3 antagonist)
CC1=C(C)C(=O)C(CCCCC#CCCCC#CCO)=C(C)C1=O	none
OCC1(CCc2ccccc2)CCN(Cc2ccccc2Cl)CC1	DRD3 antagonist inconclusive
COc1ccc(S(=O)(=O)c2c(Nc3ccc(C)cc3)sc(C(=O)c3ccc4c(c3)OCO4)c2N)cc1	D1 agonist 77.8, D1 antagonist -37.8 (no result: DRD3 antagonist)
c1ccc2c(c1)CCN(CCCNc1nc3ccccc3n3cnnc13)C2	DRD3 antagonist -109
Cc1cccc(CN2CCN(C3CN(C4CCCCC4)S(=O)(=O)C3)CC2)c1 (stereo not given)	DRD3 antagonist -57 (no result: D1 agonist, D1 PAM, D1 antagonist)
O=C(CCN1C(=O)COc2ccccc21)NCCC1=CCCCC1	DRD3 antagonist -110
COC(=O)c1ccc(/C=N/NC(=O)CCSc2nc3ccccc3s2)cc1	none (no result: D3 ag, DRD3 antagonist)
CC(=O)c1ccc(NC(=O)/C=C/c2ccc(C)o2)cc1	none (no result: DRD3 antagonist)
NC(=O)C1CCN(Cc2nc(-c3ccccc3)no2)CC1	D3 ag 34.0
Cc1ccc(C(=O)c2oc3ccccc3c2NC(=O)c2cc(-c3ccccc3)on2)cc1	none (no result: DRD3 antagonist)
COc1ccc(C(C[N+](=O)[O-])c2c(C)[nH]n(-c3ccccc3)c2=O)cc1 (stereo not given)	none
O=C(O)c1ccccc1-c1nnc2c(Cl)cc(C(F)(F)F)cn12	D1 antagonist -37.7
Cc1nc2ccccc2nc1OCC(=O)NCc1ccc2c(c1)OCO2	DRD3 antagonist -65
CCN(CC)CCCNc1oc(/C=C/c2ccc(OC)c(OC)c2)nc1C#N	none (no result: DRD3 antagonist)
COc1ccc(NC(=S)N(CCCN2CCC(C)CC2)Cc2cccs2)cc1	DRD3 antagonist -58
CCCC[C@@H]1CNC(=O)C(=O)N1CCCc1cc(OC)c(OC)c(OC)c1	D3 ag 30
O=C1C2C(c3ccccc3)=NN(c3ccccc3)C2C(=O)N1c1ccccc1 (stereo not given)	none
CCN(CC(=O)Nc1ccccc1C(F)(F)F)C(=O)c1ccc2[nH]c3c(c2c1)CC(C)CC3 (stereo not given)	none
O=C(CC1SC(N2CCCCC2)=NC1=O)Nc1cccc(C(F)(F)F)c1 (stereo not given)	D1 antagonist -34
Cc1cc(C)nc(/N=C(\N)Nc2ccc(OCCC(C)C)cc2)n1	D1 agonist 86, D1 antagonist -45
Cc1cc2c(cc1C)N(CC(=O)N1CCCC1)C(=O)CC(c1ccccc1)=N2	DRD3 antagonist -75
Cc1ccc(S(=O)(=O)/N=C2\C=C(NS(=O)(=O)c3ccccc3)C(=O)c3ccccc32)c(C)c1	DRD3 antagonist inconclusive (no result: D1 agonist, D1 PAM, D1 antagonist)
O=C(NCc1cccc(C(F)(F)F)c1)C1CC2Cn3c(nc4ccccc43)C2N1Cc1ccccc1 (stereo not given)	none (no result: D1 agonist, D1 PAM, D1 antagonist)
Oc1c(Br)cc(Br)cc1/C=N/n1c(-c2ccccc2)n[nH]c1=S	DRD3 antagonist -51
CCN(Cc1cc2ccccc2[nH]c1=O)S(=O)(=O)c1ccc(OC)cc1	D1 antagonist -39
COc1cc(OC)c(NC(=O)c2c(N3CCCC3=O)c3cc(C)ccc3n2C)cc1Cl	D1 antagonist -88 (no result: DRD3 antagonist)
O=C1[C@H]2[C@@H](/C=C/c3ccccc3)N3C(=O)CN(CCO)C(=O)[C@@]3(Cc3ccccc3)[C@H]2C(=O)N1c1ccccc1	none
CCC1=Nc2cc(C(=O)NC3CCCC3)ccc2Sc2ccc(Cl)cc21	D1 antagonist -34 (no result: DRD3 antagonist)
CCCCCCOC(=O)C(C#N)c1nc2ccccc2nc1N1CCN(CC)CC1 (stereo not given)	DRD3 antagonist -59.3
O=C(O)c1cccc(Nc2ccc([N+](=O)[O-])cn2)c1	D1 antagonist -35
COc1cc(-c2ccno2)ccc1S(=O)(=O)N1CCN(c2cc(C)ccc2C)CC1	none (no result: DRD3 antagonist)
COc1ccc(C2CC(=O)c3cnc(Nc4cc(C)cc(C)c4)nc3C2)cc1 (stereo not given)	D3 ag 48.9
COc1ccc(OC)c(NC(=O)CSc2nc(=O)n(CCN3CCOCC3)c3c2CCCC3)c1	none
CCCSc1nnc(NC(=O)c2sc3nc(-c4cccs4)ccc3c2N)s1	D1 agonist 43.1
C[C@@H]1CN([C@H](C)CO)C(=O)Cc2cc(NS(=O)(=O)c3ccc(F)cc3)ccc2O[C@H]1CN(C)Cc1ccc(C(=O)O)cc1	none (no result: D1 agonist, D1 PAM, D1 antagonist)
Cc1cc(C)cc(OCC(=O)Nc2nc3c(s2)CC(C(C)(C)C)CC3)c1 (stereo not given)	D1 antagonist -75 (no result: DRD3 antagonist)
COc1cccc(CNS(=O)(=O)c2cc(CN3C(=O)c4cccnc4C3=O)ccc2OC)c1	none
O=C(COc1ccccc1F)N1CCc2ccccc2C1	D1 antagonist -57.9
Cc1cnc(C(=O)OCC(=O)N2CCN(S(=O)(=O)c3ccc(Cl)cc3)CC2)cn1	none
COc1ccc(S(N)(=O)=O)cc1C(=O)OCCCOc1ccc(F)cc1	D1 antagonist -34
CCCOc1ccc(C(=O)NCCO)cc1	none (no result: D1 antagonist)
COc1cccc(NC(=O)CN2C(=O)NC(C)(c3ccc(C)cc3)C2=O)c1 (stereo not given)	D1 agonist 34
O=S(=O)(NCC(c1ccco1)N1CCN(c2ccc(F)cc2)CC1)c1ccc(F)cc1 (stereo not given)	D1 antagonist -33.6
COc1ccccc1OCC(O)CN1CCN(C(=O)c2ccccc2)CC1 (stereo not given)	D1 antagonist -35.6
O=C(O)/C=C/c1cccnc1	D1 antagonist -80
C[C@H]1CN([C@@H](C)CO)C(=O)CCCn2nncc2CO[C@@H]1CN(C)Cc1cccc(C(=O)O)c1	none (no result: D1 agonist, D1 PAM, D1 antagonist)
Cc1ccccc1OCCC(=O)OCC(=O)Nc1ccc(C)c(S(=O)(=O)N2CCCCC2)c1	none (no result: D1 agonist, D1 PAM, D1 antagonist)
O=C(CCCSc1ccc(Cl)cc1)Nc1cc(S(=O)(=O)N2CCOCC2)ccc1O	D1 antagonist -45.1
Cc1nnc(SC(C)C(=O)Nc2nccs2)s1 (stereo not given)	D1 antagonist -33.4
O=C(NN1C(=O)C2C3C=CC(O3)C2C1=O)c1cccc(Br)c1 (stereo not given)	none (no result: D1 antagonist)
CNC(=O)C(=O)Nc1ccc(C)cc1C	none
Cc1cc(C)nc(-n2nc(C)c3c2NC(=O)CC3c2cc(F)ccc2F)n1 (stereo not given)	none (no result: DRD3 antagonist)
CCn1c(Cl)c(C=O)s/c1=N\S(=O)(=O)c1ccccc1	DRD3 antagonist -122, D1 antagonist -38
Cc1ccc(C)c(N2CCN(CCCc3ccccc3)CC2)c1	DRD3 antagonist -65
CCN1CCN(C(=O)c2cc3cc([N+](=O)[O-])ccc3oc2=O)CC1	D1 antagonist -36

Bioassay records deposited in PubChem BioAssay by National Center for Advancing Translational Sciences (NCATS).
